# From PubChem
# Rows were chosen to be rich in hits. Some 2.6% of all compounds tested hit in one or more screens of this group.
# GLP1R ag – qHTS of GLP-1 Receptor Agonists; HEK293 GLP-1R CRE-luciferase, luminescence, 4-6 h; cells express a hypersensitive GLP-1R form; Potency, µM (titrated, usually from 45.6 µM), usual class: activators; hit rate 0.007% among 380,000; AID 624172, 2012
# Target sequence (P43220 whole entry, looked up): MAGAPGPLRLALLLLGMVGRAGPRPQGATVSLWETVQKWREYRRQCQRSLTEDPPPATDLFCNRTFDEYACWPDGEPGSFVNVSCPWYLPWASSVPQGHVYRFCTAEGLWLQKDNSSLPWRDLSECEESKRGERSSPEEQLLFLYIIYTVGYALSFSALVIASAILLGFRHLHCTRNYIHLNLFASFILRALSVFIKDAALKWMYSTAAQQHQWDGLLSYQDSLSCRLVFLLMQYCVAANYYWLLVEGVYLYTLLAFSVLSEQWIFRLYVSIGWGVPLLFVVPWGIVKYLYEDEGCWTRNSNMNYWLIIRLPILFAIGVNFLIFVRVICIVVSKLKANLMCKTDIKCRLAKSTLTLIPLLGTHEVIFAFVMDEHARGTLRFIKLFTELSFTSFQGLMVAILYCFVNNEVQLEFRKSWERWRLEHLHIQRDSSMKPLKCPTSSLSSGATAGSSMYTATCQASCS
# BRCA1 expr up – qHTS Assay to Identify Small Molecule Activators of BRCA1 Expression | MCF7-BRCA1-FFLuc reporter, luminescence, 48 h; response scale: scaled: vehicle 0%, 10 µM genistein 100% | Potency, µM (top dose mostly 46.1 µM), hits mostly activators | hit rate 1.1% among 380,000 | AID 624202, 2012; further: nearly all actives have a fitted effect of over 80% in size
#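 MCF7-BRCA1-FFLuc, 2000 cells/well; 2 h attach, 37 °C/5% CO2; compound 48 h; luciferase substrate 15 min; luminescence end-point. Norm. to genistein 10 microM max activation and DMSO; concentration-response curves fitted.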
# HEK293 tox – qHTS of GLP-1 Receptor Inverse Agonists: Cytotox Screen. HEK293 cAMP-luciferase reporter cells, luminescence, 24 h. Potency, µM (titrated, usually from 38.3 µM), most hits filed as inhibitors. hit rate 0.13% among 410,000;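 further: loss of luciferase light is scored as toxicity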
#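 Compound-treated cells are incubated 24 hr at 37 deg C under 5% CO2 after a 12 hour attachment period, then luciferase detection reagent is added and luminescence is measured following 12 min at room temperature; lowered signal indicates toxicity.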
# GLP-1R inv ag – qHTS of GLP-1 Receptor Inverse Agonists (Inhibition Mode). Potency, µM (doses to about 38.3 µM), usual class: inhibitors. HEK293 GLP-1R CRE-luciferase, luminescence, 24 h; GLP-1R form is constitutively active. hit rate 1.6% among 410,000. AID 624417, 2012; further: nearly all actives have a fitted effect of over 55% in size
#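 GLP-1R inverse agonism mode: basal reporter luminescence in engineered HEK293 cells measured after one day of compound exposure at 37 deg C, with a 12 min room-temperature detection step.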
# Hits are given with their value; i = inactive; ? = inconclusive; nt = no result given. The call rests on the fitted dose curve; in most records, active means well fitted curve in the direction sought with a large enough effect; inconclusive means small, poorly fitted or top-dose-only effect, or another doubt; inactive means no such curve, though single readings can be large; an effect the other way counts as inactive or inconclusive.
SMILES,GLP1R ag,BRCA1 expr up,HEK293 tox,GLP-1R inv ag
CCN1CCOC(=O)C1CC(=O)Nc1cc(C)cc(C)c1 (stereo not drawn),nt,nt,i,i
CCc1ccc(/C=C2/Sc3ccccc3N(CC(=O)NCCCN3CCOCC3)C2=O)cc1,i,i,i,8.9µM
Cc1cc(C)c(S(=O)(=O)Nc2ccc(-c3ccc(N4CCCCCC4)nn3)cc2)cc1C,nt,nt,i,12.6µM
CCCCC(CC)COS(=O)(=O)O (stereo not drawn),i,nt,nt,nt
CC(=O)N1CCN(Cc2nc(C(c3ccccc3)c3ccccc3)no2)CC1,i,i,i,i
CCc1ccccc1NC(=O)c1ccc2[nH]c(C)c(C)c2c1,nt,8.91µM,i,i
O=C(NCc1ccccc1)C(c1ccccc1)N(Cc1ccc2c(c1)OCO2)C(=O)Cc1cccs1 (stereo not drawn),i,i,i,7.9µM
O=C(C[n+]1ccccc1Cl)c1ccc2c(c1)CCCC2,nt,i,nt,nt
CCOC(=O)[C@H](CCc1ccccc1)N[C@@H](C)C(=O)N(CC(=O)O)C1Cc2ccccc2C1,i,nt,nt,nt
O=C(/C=C/c1ccc(S(=O)(=O)N2CCOCC2)cc1)NCc1ccc(Cl)cc1,i,i,i,3.55µM
Cc1cc2ncc(-c3ncc(C(F)(F)F)cc3Cl)cn2n1,i,i,i,5µM
O=S(=O)(/C=C/C=C/S(=O)(=O)c1ccccc1)c1ccccc1,i,i,0.631µM,i
CSc1ccccc1OCc1cc(C(=O)NC2CCOC(C)(C)C2)no1 (stereo not drawn),i,i,i,i
Nc1nc(N)nc(COc2ccccc2)n1,i,4.5µM,i,i
Cn1c(C(=O)NCc2ccccn2)cc2c(=O)n3ccccc3nc21,i,5µM,i,i
COc1cccc(/C=C/C(=O)c2ccc[nH]2)c1,i,7.94µM,i,i
O=C1/C(=C/c2ccccc2F)SC(=S)N1CCC(=O)N1CCCCC1CCO (stereo not drawn),i,i,i,?
CCc1ccc(NC(=O)c2cnn(-c3ccccc3)c2-n2cccc2)cc1,nt,nt,i,?
COc1ccc(CCNC(=O)CCCCn2c(=O)c3ccccc3n(Cc3ccc(Cl)cc3)c2=O)cc1OC,i,i,i,?
CCN1CCN(CCNC(=O)c2ccc3c(c2)N(Cc2ccc(F)cc2)C(=O)/C(=C/c2ccccc2)S3)CC1,i,i,?,10µM
CCCN(C(=O)c1cc2c(s1)-c1ccccc1SC2)c1ccccc1F,nt,nt,i,11µM
COC(=O)[C@@]12C[C@@H](CC(=O)NCc3ccc(C)o3)C(=O)N(Cc3ccccc3)C1=CCC(C)(C)C2,nt,nt,i,?
COc1ccc(C(=O)N2CCN(c3nc(C4CC4)nc4sc(C)c(C)c34)CC2)cc1,i,i,i,?
Cc1ccsc1/C=C(\C(=O)c1ccc(OC(C)C)cc1)c1nc2ccccc2o1,i,i,i,4µM
O=C(Cc1cccs1)Nc1nc2ccccc2s1,i,7.08µM,i,i
SMILES,GLP1R ag,BRCA1 expr up,HEK293 tox,GLP-1R inv ag
O=C(COc1ccc(Cl)cc1)NCCc1csc(-c2ccc(F)cc2)n1,nt,nt,i,i
COc1cc(NC(=O)c2ccc(F)cc2)ccc1NC(=O)c1cc2ccccc2o1,i,i,i,i
O=C(Cc1cccs1)Nc1ccc(-c2nnc(-c3ccccc3)o2)cc1,i,i,i,i
COC(=O)[C@@H](NC(=O)Nc1ccc(C(C)=O)cc1)C(C)C,i,i,i,i
O=C(Nc1ccc2c(c1)CCC2)c1cnccn1,i,3.55µM,i,i
COc1cc(-c2cc3nc(NCc4ccco4)ccn3n2)cc(OC)c1OC,i,i,i,?
Cc1cccc(CCn2c(=O)c3ccccc3n(Cc3ccccc3C)c2=O)c1,i,i,i,i
CCCn1c(NCc2cccc(OC)c2OC)nc2ccccc21,i,i,i,?
CC(=O)Oc1ccc(C2(c3ccc(OC(C)=O)cc3)Oc3ccccc3NC2=O)cc1,i,nt,nt,nt
Cc1[nH]n(C(N)=S)c(=O)c1N=Nc1ccc(Br)cc1,i,4.5µM,i,i
CSCCC(NS(=O)(=O)c1cccc(C(F)(F)F)c1)C(=O)Nc1ccccc1N1CCCC1 (stereo not drawn),i,i,i,10µM
O=C(c1cc(-c2ccccc2)on1)N1CCN(C(=O)c2ccco2)CC1,i,i,i,i
O=C(/C=C/c1ccco1)Nc1nc(-c2ccccc2)cs1,i,8.9µM,i,i
COc1cc(Cn2c3ccc(NC(=O)CCc4ccc(O)cc4)cc3c(=O)n2C)ccc1F,i,i,i,?
COc1ccccc1/C=C/CN1CCCC(CO)(Cc2cccc(Cl)c2)C1 (stereo not drawn),i,i,?,11µM
CC(/C=C/c1ccco1)=N/NC(=O)OC(C)(C)C,i,?,i,i
Cc1ccc(CSc2nnc3[nH]c(=O)cc(-c4ccccc4)n23)cc1,nt,nt,i,i
O=C(COC(=O)[C@H](Cc1c[nH]c2ccccc12)NC(=O)c1ccc(Cl)cc1)Nc1ccc2c(c1)OCO2,i,i,i,i
O=C1OC(Cc2ccccc2)(c2ccccc2)c2ccccc21 (stereo not drawn),i,i,i,?
O=C(CCCCCNC(=O)N1CCn2c1nc1ccccc12)NCc1ccccc1Cl,i,i,i,7.1µM
C=C(C)COc1ccc(-c2[nH]ncc2-c2ccc(OC)cc2)c(O)c1,i,i,i,11.2µM
COc1ccc(NC(=O)c2cccnc2Nc2ccc(OC)cc2)cc1,i,i,i,10µM
Cc1ccc2oc(C(=O)Nc3ccc(S(=O)(=O)Nc4onc(C)c4C)cc3)c(C)c2c1,i,11µM,i,i
CC1CCC(NC(=O)c2ccc3c(c2)N(Cc2ccccc2)C(=O)c2ccccc2S3(=O)=O)CC1 (stereo not drawn),nt,nt,i,?
O=C(Nc1cccc(O)c1)c1cc(-c2ccco2)on1,i,i,i,?
SMILES,GLP1R ag,BRCA1 expr up,HEK293 tox,GLP-1R inv ag
COc1cccc(CNS(=O)(=O)c2ccc(-c3cc(C(F)(F)F)on3)s2)c1,nt,nt,i,?
O=c1[nH]c(-c2ccccc2)nc2sc(-c3ccccc3)cc12,i,i,i,i
CC(C)c1ccc(C(O)Cc2nc3ccccc3n2C)cc1 (stereo not drawn),i,?,i,i
Nc1ccc(/C=C/c2nc3ccccc3s2)cc1,nt,i,nt,nt
Cc1ccc(C(=O)Nc2ccc3ccccc3c2)cc1,i,i,i,5µM
C=CCSc1nncn1/N=C/c1ccc(OC)cc1,i,2.24µM,i,i
O=C(Nc1ccc(F)c(Cl)c1)Nc1nnc([C@H]2C[C@H](O)[C@@H](CO)O2)s1,i,11µM,i,i
COc1ccc(N(CC(=O)NCCSc2ccccc2)S(=O)(=O)c2ccccc2)c(OC)c1,i,i,i,10µM
